Data: PubChem BioAssay AID624345 (National Center for Advancing Translational Sciences (NCATS), 2012)
Activity calls are given as the source filed them.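 How the source made its calls: active means IC50 of 75 µM or lower for blocking USP2 cleavage of diubiquitin, judged on gels; inconclusive means IC50 above 75 µM but below 100 µM; inactive means IC50 of 100 µM or more.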

Target: Ubiquitin carboxyl-terminal hydrolase 2 (Homo sapiens) (UniProt O75604)
Assay: Inhibitors of USP1/UAF1: Hit Validation in USP2 Diubiquiting Gel Assay
Conditions: USP2 K63-diubiquitin cleavage, SDS-PAGE gel densitometry
Excerpt: Deubiquitinating enzymes (DUBs) are a class of enzymes that can cleave isopeptide bond formed between the C-terminal carboxylate of ubiquitin and a lysine side-chain amino group on the target protein. Among them, ubiquitin specific proteases (USPs) constitute the largest DUB family. Human USPs are emerging as promising targets for pharmacological intervention because of their connection to a number of human diseases, including prostate, colon and breast cancer (1, 2), pediatric acute lymphoblastic leukemia (3), and familial cylindromatosis (4). The advantage of inhibiting USPs lies in the potential specificity of therapeutic intervention that can lead to better efficacy and reduce nonspecific side effects. In a collaboration between the University of Delaware and the NIH Chemical Genomics Center, a high-throughput screen assay was developed to screen for USP1/UAF1 inhibitors. This miniaturized assay has a fluorescent read-out and is used to screen the NIH Molecular Libraries Small Molecule Repository (MLSMR) in order to identify a small molecule that inhibits USP1. Follow-up assays have also been developed to further test the hits from the primary screen. This assay validates the hits identified from the primary screen using a USP2 diubiquiting gel assay. NIH Chemical Genomics Center [NCGC] NIH Molecular Libraries Probe Centers Network [MLPCN] MLPCN Grant: DA030552 Assay Submitter (PI): Zhihao Zhuang, University of Delaware 1. Priolo, C., et al. (2006) The isopeptidase USP2a protects human prostate cancer from apoptosis. Cancer Res 66, 8625-8632 2. Popov, N., et al. (2007) The ubiquitin-specific protease USP28 is required for MYC stability. Nat Cell Biol 9, 765-774 3. […]
The inhibition assay contains 20 nM USP2, 2 microM K63 linked diubiquitin, and inhibitors at varied concentrations (0.08 microM - 114 microM). […] The intensity of the individual diubiquitin and monoubiquitin band was quantified using Quantity One 4.3.1 (Biorad, Hercules, CA). The percentage of the conversion was determined and used to calculate the reaction rate. […]

Chain of Ubiquitin carboxyl-terminal hydrolase 2 (Homo sapiens) (O75604 whole entry, looked up): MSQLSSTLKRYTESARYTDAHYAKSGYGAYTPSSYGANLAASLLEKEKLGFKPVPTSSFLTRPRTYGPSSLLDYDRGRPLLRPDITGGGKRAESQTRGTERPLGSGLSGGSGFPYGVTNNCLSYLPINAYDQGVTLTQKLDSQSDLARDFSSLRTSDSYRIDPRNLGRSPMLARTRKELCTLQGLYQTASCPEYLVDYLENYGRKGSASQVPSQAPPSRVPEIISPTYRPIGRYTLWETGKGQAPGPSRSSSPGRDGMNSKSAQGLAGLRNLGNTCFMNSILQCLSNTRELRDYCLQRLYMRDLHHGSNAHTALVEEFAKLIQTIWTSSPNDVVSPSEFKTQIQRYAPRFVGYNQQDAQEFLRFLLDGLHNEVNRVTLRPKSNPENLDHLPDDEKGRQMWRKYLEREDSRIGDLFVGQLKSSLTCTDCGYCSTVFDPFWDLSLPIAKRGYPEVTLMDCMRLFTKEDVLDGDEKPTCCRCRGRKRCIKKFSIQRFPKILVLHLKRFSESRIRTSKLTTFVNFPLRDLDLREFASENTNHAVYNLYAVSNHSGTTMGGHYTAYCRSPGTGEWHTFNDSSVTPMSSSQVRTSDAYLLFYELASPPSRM

outcome, inactive:
FC(F)(F)c1ccccc1-c1nc(NCc2cccs2)c2ccccc2n1, Cc1cccc(CNc2ccnc(-c3ccccc3C(F)(F)F)n2)c1, Cc1ccccc1-c1nc(NCc2cccs2)c2ccccc2n1
